Rows were chosen to be rich in hits. Some 1.2% of all compounds tested hit in one or more screens of this group.
RGS7-Gao: human RGS7-Galphao interaction regulation. P09471. Multiplexed bead flow cytometry, RGS7-Galphao binding; actives lie on both sides. binding response (% of control), % at 10 µM. 220,000 tested, 0.35% active. AID 1439; in the data active = binding response below about 49% or above about 150%; inconclusive = no clear call, values can overlap the other calls; inactive = in between;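 also: fluorescent Galphao held in activated GDP-AlF4 state binding bead-coupled RGS7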
Target sequence (P09471 whole entry, looked up): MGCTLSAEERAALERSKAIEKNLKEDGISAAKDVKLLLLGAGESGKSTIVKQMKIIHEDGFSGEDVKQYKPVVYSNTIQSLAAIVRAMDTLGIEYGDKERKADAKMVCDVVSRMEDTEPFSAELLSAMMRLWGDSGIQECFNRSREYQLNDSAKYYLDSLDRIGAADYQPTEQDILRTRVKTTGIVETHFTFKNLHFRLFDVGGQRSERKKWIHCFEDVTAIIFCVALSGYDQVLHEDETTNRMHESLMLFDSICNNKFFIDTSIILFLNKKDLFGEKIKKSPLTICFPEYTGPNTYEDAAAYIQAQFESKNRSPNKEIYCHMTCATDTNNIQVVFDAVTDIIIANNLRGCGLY
GSH fluor: compound fluoresces at 488/530 nm on GSH beads. 190,000 tested, 0.25% active. AID 1776. GSH beads flow cytometry, compound fluorescence 488/530 nm; stronger effect = higher value. fluorescence (KMESF) at 10 µM; in the data active = fluorescence above about 89;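 also: glutathione beads carrying GST-tagged Bcl family fusion proteins plus one bare bead set; values are compound well signal with DMSO vehicle wells as background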
RGS4-Gao reg: human RGS4-Galphao interaction regulation | P09471 | Multiplexed bead flow cytometry, RGS4-Galphao binding; actives lie on both sides | binding response (% of control), % at 10 µM | 220,000 tested, 0.33% active; in the data active = binding response below about 49% or above about 150%; inactive = in between;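 also: fluorescent Galphao activated with aluminum fluoride binding bead-coupled RGS4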
Avidin fluor: avidin bead compound fluorescence profile; Avidin beads, compound fluorescence 488/530 nm, flow cytometry; stronger effect = higher value; fluorescence (KMESF) at 10 µM; 220,000 tested, 0.38% active; AID 1775; in the data active = fluorescence above about 47
RGS16-Gao HTS: RGS16-Galphao interaction regulator (human); O15492+P09471; bead-based flow cytometry RGS16-Galphao binding, fluorescence; actives lie on both sides; binding response (% of control), % at 10 µM; 220,000 tested, 0.38% active;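 also: Galphao activated by GDP with aluminum fluoride before binding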
Target sequence (O15492 whole entry, looked up): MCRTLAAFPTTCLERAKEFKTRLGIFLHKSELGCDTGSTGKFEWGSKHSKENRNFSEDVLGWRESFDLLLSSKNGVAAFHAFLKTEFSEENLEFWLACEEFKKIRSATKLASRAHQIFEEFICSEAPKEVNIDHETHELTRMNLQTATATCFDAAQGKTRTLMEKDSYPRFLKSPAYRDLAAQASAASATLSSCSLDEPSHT
Target sequence (P09471 whole entry, looked up): as the sequence (P09471 whole entry, looked up) above
RGS8-Gao: human RGS8-Galphao interaction regulation; P09471; 220,000 tested, 0.34% active; AID 1423; response (percent of control binding), % at 10 µM; multiplexed bead flow cytometry, RGS8-Galphao binding; actives lie on both sides; in the data active = response below about 60% or above about 140%; inactive = in between;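 also: Galphao activated as the GDP aluminium fluoride complex binding bead-coupled RGS8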
RGS-Gao: RGS4-Galphao interaction regulator (human); shares compounds with RGS16-Gao HTS; multiplexed bead flow cytometry, RGS–Galpha-o binding; RGS4–Galpha-o binding response, % at 10 µM; 1,600 tested, 99% active;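 also: fluorescently labeled Galpha-o bound to GDP with aluminium fluoride binding biotinylated RGS beads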
Biotin-avidin: counter-screen: compounds disrupting biotin binding to avidin beads | shares compounds with RGS16-Gao HTS | streptavidin beads, fluorescein-biotin binding, flow cytometry | inhibition, % at 10 µM | 1,700 tested, under 10 active;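 active = inhibition above 50%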;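 also: median green fluorescence of gated singlet beads compared with DMSO control wells; 0% = DMSO wells and 100% = complete loss of bead fluorescence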
RGS8-Gao confirm: RGS8-Galphao interaction regulation, single point confirmation; shares compounds with RGS16-Gao HTS; bead-based flow cytometry RGS8-Galphao binding, fluorescence; actives lie on both sides; binding response (% of control), % at 10 µM; 1,700 tested, 3% active; AID 1836; in the data active = binding response below about 72% or above about 130%; inactive = in between;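 also: Galphao activated as GDP AlF4 complex before binding bead RGS8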
RGS7-Gao confirm: confirmation of regulators of human RGS7-Galphao interaction; response (percent of control binding), % at 10 µM; shares compounds with RGS16-Gao HTS; 1,700 tested, 7.8% active; bead-based flow cytometry RGS7-Galphao binding; actives lie on both sides; in the data active = response below about 75% or above about 130%; inactive = in between;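 also: fluorescent Galphao activated with GDP and aluminum fluoride binding bead-coupled RGS7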
RGS16-Gao single: RGS16-Galphao interaction regulation, single point confirmation. shares compounds with RGS16-Gao HTS. bead-based flow cytometry, RGS16-Galphao binding; actives lie on both sides. response (% of control binding), % at 10 µM. 1,700 tested, 4% active. AID 1838; in the data active = response below about 74% or above about 130%; inactive = in between;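 also: Galphao activated as the GDP aluminium fluoride complex binding bead-coupled RGS16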
RGS4-Gao confirm: RGS4-Galphao interaction regulation, single point confirmation | 1,700 tested, 4% active | AID 1840 | binding response (% of control), % at 10 µM | shares compounds with RGS16-Gao HTS | RGS4-Galphao binding, multiplexed bead flow cytometry; actives lie on both sides; in the data active = binding response below about 74% or above about 130%; inactive = in between
RGS19-Gao single: RGS19-Galphao interaction regulation, single point confirmation; shares compounds with RGS16-Gao HTS; bead-based flow cytometry RGS19-Galphao binding; actives lie on both sides; response (percent of control binding), % at 10 µM; 1,700 tested, 5% active; AID 1841; in the data active = response below about 50% or above about 160%; inactive = in between;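 also: 100% = no compound control and 0% = blank background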
* = called active by the depositor; i = inactive; ? = inconclusive; · = no result shown; [ ] = remark or other dose. Unless noted, no rule for the calls is given here.

SMILES	RGS7-Gao	GSH fluor	RGS4-Gao reg	Avidin fluor	RGS16-Gao HTS	RGS8-Gao	RGS-Gao	Biotin-avidin	RGS8-Gao confirm	RGS7-Gao confirm	RGS16-Gao single	RGS4-Gao confirm	RGS19-Gao single
O=C(NCCO)Nc1ccc2nc(-c3ccco3)c(-c3ccco3)nc2c1	40*	9	66	-1	17*	48*	66*	·	·	·	·	·	·
Cc1cc(C)cc(OCC(=O)OCC(=O)Nc2c(C)n(C)n(-c3ccccc3)c2=O)c1	153*[activator]	14	145	11	145	139	145*	1	103	100	101	102	98
COc1cc(C(=O)N2CCC(O)(c3ccccc3)CC2)cc(OC)c1OC	·	13	·	·	·	·	·	-2	102	106	104	103	105
Cc1ccc(C(=O)N/N=C2\SCC(=O)N2c2cc(C)ccc2C)cc1	83	47	81	3	22*	74	81*	-2	109	107	108	106	108
O=C(c1ccc(S(=O)(=O)NCc2ccco2)cc1)N1CCN(Cc2ccc3c(c2)OCO3)CC1	120	13	122	8	336	158*[activator]	122*	-1	100	97	100	98	101
c1ccc(-c2nccnc2-c2ccccc2)cc1	?	·	103	9	108	104	·	·	·	·	·	·	·
CC(C)c1onc(C(=O)NC2CCCCC2)c1[N+](=O)[O-]	99	19	96	9	106	104	·	·	·	·	·	·	·
CC(=O)N(O)CCCCCNC(=O)CCC(=O)N(O)CCCCCNC(=O)CCC(=O)N(O)CCCCCN	55	22	61	4	35	51*	61*	-2	53*	58*	42*	57*	64
Cc1ccc(C)c(NC(=S)N/N=C2\CCc3ccccc32)c1	?	·	45*	2	47	60	·	0	97	96	98	97	113
CC(C)OC(=O)c1c(NC(=O)Cn2cnc([N+](=O)[O-])n2)sc2c1CCCC2	·	18	·	·	·	·	·	0	98	106	96	97	106
O=C(NNc1cc(N2CCOCC2)nc(N2CCOCC2)n1)c1ccc(Cl)cc1Cl	12*	9	21*	0	10*	23*	·	-1	93	88	91	91	89
CCN(C(=O)c1cc2cccc(OC)c2oc1=O)C1CCCCC1	188*[activator]	18	187*[activator]	112*	223*[activator]	85	·	3	99	101	96	99	100
N#CC(C#N)=C1C=C2C=C(N3CCCCC3)CCC2CC1 (stereo not given)	186*[activator]	99*	161*[activator]	84*	173	110	·	1	105	137*[activator]	117	120	190*[activator]
CCSC1=C(C#N)C2(CCCCC2)C(C#N)C(=O)N1 (stereo not given)	88	13	91	6	90	94	·	·	·	·	·	·	·
CCOC(=O)c1nn(-c2ccc(C)cc2)cc1C(=O)c1ccccc1	96	22	99	14	101	99	·	·	·	·	·	·	·
COc1cc(NC(=O)CSc2nnc(C)s2)cc(OC)c1OC	102	19	103	8	103	101	·	·	·	·	·	·	·
Nc1nc(NCCCN2CCOCC2)nc(Nc2ccccc2F)c1[N+](=O)[O-]	?	·	99	3	92	96	·	·	·	·	·	·	·
O=C(Nn1c(C2CCCCC2)nc2ccccc2c1=O)c1ccc([N+](=O)[O-])cc1Cl	100	6	101	2	94	102	·	·	·	·	·	·	·
CCCCn1c(SCC(=O)NC2CCS(=O)(=O)C2)nc2cc(S(N)(=O)=O)ccc21 (stereo not given)	?	11	104	13	109	103	·	·	·	·	·	·	·
COC(=O)c1ccc(Oc2ccc3nncn3n2)cc1	95	12	97	17	88	95	·	·	·	·	·	·	·
CC(CCc1ccccc1)NC(=O)C1CCN(S(=O)(=O)N2CCOCC2)CC1 (stereo not given)	167*[activator]	24	180*[activator]	11	165	160*[activator]	·	2	101	97	100	100	99
Cc1ccc(S(=O)(=O)NCC2CCC(C(=O)NCc3ccc4c(c3)OCO4)CC2)cc1 (stereo not given)	·	30	137	·	150	·	·	1	99	90	97	100	98
O=C(NCc1ccccc1)c1ccc(C(=O)N(C2CCCCC2)C2CCCCC2)cc1	·	41	·	·	·	·	·	-1	93	86	90	93	86
O=S(=O)(c1cccc2cccc(Cl)c12)N1CCCC1	?	16	97	12	97	97	·	·	·	·	·	·	·
Cc1cc(C)n(CC(C)NCc2cn[nH]c2-c2ccc(C)c(C)c2)n1 (stereo not given)	?	11	96	6	98	100	·	·	·	·	·	·	·
SMILES	RGS7-Gao	GSH fluor	RGS4-Gao reg	Avidin fluor	RGS16-Gao HTS	RGS8-Gao	RGS-Gao	Biotin-avidin	RGS8-Gao confirm	RGS7-Gao confirm	RGS16-Gao single	RGS4-Gao confirm	RGS19-Gao single
Cc1ccc(C(=O)CNc2ccc(Cl)cc2)cc1	107	12	103	8	104	103	·	·	·	·	·	·	·
COc1c(Br)cc(C(N)=O)cc1OCc1ccccc1	77	10	77	6	-1.3*	69	77*	1	101	99	102	101	103
O=C(CCl)NC(=O)NC12CC3CC(CC(C3)C1)C2	189*[activator]	7	130	145*	111	104	130*	0	101	63*	84	79	54
COCCN(CCOC)S(=O)(=O)c1ccc(C(=O)Nc2c(C)n(C)n(-c3ccccc3)c2=O)cc1	?	·	94	4	98	99	·	·	·	·	·	·	·
Cc1cccc(C(=O)NC2CC(C)(C)NC(C)(C)C2)c1	172*[activator]	14	101	82*	113	98	101*	1	92	93	92	92	84
COC(=O)C1=C(C)OC(N)=C(C#N)C1c1cc2cccc(C)c2nc1Cl (stereo not given)	98	22	100	12	105	105	·	·	·	·	·	·	·
Cc1ccc(C)n1-c1cccc(N)c1	73	9	49*	12	54	82	·	-1	100	99	101	96	110
